In PubChem BioAssay one finds z-score and composite z-score data, which are given here for nine molecules.

Each structure is given as a SMILES string. The source made the active and inactive calls. Unless noted, how the calls were made is not given here.

Assay [1] is described as follows: compound effects on lung adenocarcinoma cell viability – A549, calcein-AM fluorescence, 48 h, basal, profiling panel (AID 1162). Further: test concentration not given here. Conditions: higher = more signal.
The nature of assay [2]: compound effects on differentiated 3T3-L1 adipocyte viability – cell-based, 3T3-L1 adipocytes, calcein-AM fluorescence, 48 h, basal, profiling panel (AID 1163). Further: test concentration not given here. The conditions noted are these: 3T3-L1 adipocytes viability, higher = more signal.
Assay [3] in a line: compound effects on hepatocellular carcinoma cell viability – HepG2, calcein-AM fluorescence, 48 h, basal, profiling panel (AID 1164). Further: test concentration not given here. The conditions noted are these: higher = more signal.
Assay [4] is described as follows: compound effects on multiple myeloma cell viability – MM1S, calcein-AM fluorescence, 48 h, basal, profiling panel (AID 1165). Further: test concentration not given here. The conditions noted are these: higher = more signal.
A short description of assay [5]: calcein-AM signal in unstimulated myeloma cells – cell-based, calcein-AM fluorescence, 48 h, PK04 Diversity Set, profiling panel (AID 1166).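 Further: cells grown under basal conditions without added stimulus; test concentration not given here.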 Conditions: RPMI8226 myeloma viability, higher = more signal.
A short description of assay [6]: JC-1 mitochondrial signal, unstimulated HepG2 cells – cell-based, JC-1 fluorescence, 24 h, 100 nL compound, profiling panel (AID 1167). Further: test concentration not given here. Conditions: HepG2 mitochondrial potential, higher = more signal.
Assay [7] is described as follows: JC-1 mitochondrial signal, unstimulated adipocytes – cell-based, JC-1 fluorescence, 3T3-L1 adipocytes, 24 h, 100 nL compound, profiling panel (AID 1168). Further: test concentration not given here. The conditions noted are these: JC-1 mitochondrial fluorescence, higher = more signal, called active from +8 up or from −8 down.
Assay [8] in a line: JC-1 mitochondrial signal, unstimulated myeloma cells – cell-based, JC-1 fluorescence, RPMI8226, 24 h, 100 nL compound, profiling panel (AID 1169). Further: test concentration not given here. The conditions noted are these: JC-1 mitochondrial potential fluorescence, higher = more signal.
Assay [9] in a line: JC-1 mitochondrial signal, unstimulated MM1S myeloma – cell-based, JC-1 fluorescence, 24 h, 100 nL compound, profiling panel (AID 1170). Further: test concentration not given here. The conditions noted are these: MM1S mitochondrial potential, higher = more signal.
The nature of assay [10]: resazurin metabolic signal in A549 cells – cell-based, resazurin fluorescence, 24 h, PK04 Diversity Set, profiling panel (AID 1171). Further: test concentration not given here. The conditions noted are these: A549 viability, higher = more signal, called active from +8 up or from −8 down.
Assay [11] can be described thus: resazurin metabolic signal in HepG2 cells – cell-based, resazurin fluorescence, 24 h, PK04 Diversity Set, profiling panel (AID 1172). Further: test concentration not given here. Conditions: HepG2 viability, higher = more signal.
The nature of assay [12]: budding yeast growth changes without added modifier – OD600, strain BY4716, 24 h, basal condition, primary screen (AID 1173). The conditions noted are these: S. cerevisiae BY4716 growth, OD600, 24 h; higher = more signal, called active from +8 up or from −8 down.
Assay [13] can be described thus: viability profiling in MM1S myeloma cells – cell-based, resazurin fluorescence, basal, 24 h, PK04 Diversity Set, profiling panel (AID 1174). Further: test concentration not given here. The conditions noted are these: higher = more signal, called active from +8 up or from −8 down.
Assay [14] addresses Dihydroorotate dehydrogenase (quinone), mitochondrial (Plasmodium falciparum (isolate 3D7)) (UniProt Q08210). Nature of the assay: inhibition of P. falciparum DHODH – biochemical, C-terminal His tag, absorbance 600 nm, primary screen (AID 1175).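 Further: recombinant parasite enzyme with a five histidine tag at its C terminus; test concentration not given here.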 Conditions: PfDHODH enzyme, DCIP absorbance 600 nm; higher = more signal, called active from +8 up or from −8 down.
Assay [15] in a line: inhibition of PAO1 biofilm formation – strain PAO1, LB-PBS medium, absorbance 600 nm, primary screen (AID 1176). Further: test concentration not given here. Conditions: P. aeruginosa PAO1 growth/biofilm, A600, 12 h; higher = more signal.
The nature of assay [16]: growth modulation of vineyard yeast isolate – strain RM11-1a, OD600, basal, 24 h, primary screen (AID 1177).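 Further: cultures grown under basal conditions with no added stressor; test concentration not given here.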 Conditions: S. cerevisiae RM11-1a growth, OD600, 24 h; higher = more signal, called active from +8 up or from −8 down.
Assay [17] can be described thus: growth of efflux-deficient E. coli DRC39 – strain DRC39, OD650, 24 h, E. coli filamentation inducers, primary screen (AID 1178).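 Further: growth measured as culture turbidity by optical density at 650 nm; test concentration not given here.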 The conditions noted are these: E. coli DRC39 acrAB, higher = more signal, called active from +8 up or from −8 down.
Assay [18] can be described thus: growth of efflux-deficient E. coli DRC39 – strain DRC39, OD650, 48 h, E. coli filamentation inducers, primary screen (AID 1179).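 Further: screen aims at cell division blockers that make cells filament.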 The conditions noted are these: E. coli DRC39 delta-acrAB growth, higher = more signal, called active from +8 up or from −8 down.
A short description of assay [19]: viability profiling in RPMI8226 myeloma cells – cell-based, resazurin fluorescence, basal, 24 h, PK04 Diversity Set, profiling panel (AID 1180).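 Further: RPMI8826 multiple myeloma cell line at 5000 cells per well; test concentration not given here.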 Conditions: higher = more signal. (Resazurin is reduced to fluorescent resorufin, in cell work by metabolically active cells.)
The target in assay [20] is E3 ubiquitin-protein ligase XIAP (Homo sapiens) (UniProt P98170). Nature of the assay: small molecules binding XIAP protein – biophysical, small-molecule microarray, fluorescence 635 nm, primary screen (AID 1181).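 Further: score merges 667 nm emission and signal to noise over triplicate slides.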 The conditions noted are these: higher = more signal.
Chain of E3 ubiquitin-protein ligase XIAP (Homo sapiens) (P98170 whole entry, looked up): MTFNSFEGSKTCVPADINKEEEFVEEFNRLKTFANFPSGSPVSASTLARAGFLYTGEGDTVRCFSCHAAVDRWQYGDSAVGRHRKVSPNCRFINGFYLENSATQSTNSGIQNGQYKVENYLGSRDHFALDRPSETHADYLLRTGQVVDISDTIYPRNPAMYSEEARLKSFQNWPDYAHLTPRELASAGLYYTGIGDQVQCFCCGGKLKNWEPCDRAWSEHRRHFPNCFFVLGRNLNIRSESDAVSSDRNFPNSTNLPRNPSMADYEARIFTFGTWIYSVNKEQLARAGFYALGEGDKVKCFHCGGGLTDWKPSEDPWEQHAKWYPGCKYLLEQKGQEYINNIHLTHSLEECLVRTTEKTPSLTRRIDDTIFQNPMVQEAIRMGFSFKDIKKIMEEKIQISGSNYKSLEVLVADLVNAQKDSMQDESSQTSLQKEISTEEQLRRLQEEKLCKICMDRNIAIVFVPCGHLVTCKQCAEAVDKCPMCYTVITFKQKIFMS

Chain of Dihydroorotate dehydrogenase (quinone), mitochondrial (Plasmodium falciparum (isolate 3D7)) (Q08210 whole entry, looked up): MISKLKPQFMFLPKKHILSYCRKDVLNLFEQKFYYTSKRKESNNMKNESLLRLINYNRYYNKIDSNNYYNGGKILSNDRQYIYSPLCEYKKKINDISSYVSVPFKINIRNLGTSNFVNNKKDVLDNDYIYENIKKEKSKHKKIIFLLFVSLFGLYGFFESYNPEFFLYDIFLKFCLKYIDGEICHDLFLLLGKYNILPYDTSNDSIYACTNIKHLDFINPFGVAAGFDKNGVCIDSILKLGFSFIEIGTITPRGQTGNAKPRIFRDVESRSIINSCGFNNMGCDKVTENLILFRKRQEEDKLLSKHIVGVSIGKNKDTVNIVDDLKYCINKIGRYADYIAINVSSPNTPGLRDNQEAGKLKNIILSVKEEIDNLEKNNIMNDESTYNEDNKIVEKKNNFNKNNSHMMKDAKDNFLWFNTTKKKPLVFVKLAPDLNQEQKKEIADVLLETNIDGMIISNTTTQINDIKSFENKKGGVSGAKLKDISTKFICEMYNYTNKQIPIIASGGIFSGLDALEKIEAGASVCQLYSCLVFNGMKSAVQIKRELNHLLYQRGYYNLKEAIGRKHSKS

On to `COc1ccc([Si](C)(C)[C@@H]2[C@@H](CC(=O)N3Cc4ccccc4C[C@H]3CO)O[C@]3(C(=O)N(c4ccccc4)c4ccccc43)[C@H]2C)cc1`, for which the z-score was -0.77 in assay [1]; 0.703 in assay [2]; -2.85 in assay [3]; -2.37 in assay [4]; -4.35 in assay [5]; 1.37 in [6]. The z-score was 0.631 (inactive) in assay [7]; -1.06 in assay [8]; -2.08 in assay [9]; -1.39 (inactive) in assay [10]; -1.05 in assay [11]; 0.318 (inactive) in assay [12]. The z-score is -2.64 (inactive) in assay [13]; 0.626 (inactive) in assay [15]; 2.42 (inactive) in assay [16]; 0.33 (inactive) in assay [17]; -0.165 (inactive) in assay [18]; -4.45 in assay [19]. Besides, the composite z-score in assay [14] is 1.13 (inactive); in [20], 2.42.

As for `CC(C)CNC(=O)[C@@]1(C)c2ccccc2C(=O)N(Cc2cc(C(F)(F)F)cc(C(F)(F)F)c2)[C@H]1c1ccc(CO)cc1`, the z-score was 0.18 in assay [1]; -0.698 in assay [2]; 1.2 in [3]; -0.236 in assay [4]; 0.208 in [5]; 2.16 in [6]. For the same molecule, the z-score was 0.103 (inactive) in assay [7]; 0.465 in [8]; -0.939 in [9]; -0.428 (inactive) in assay [10]; -0.402 in [11]; 0.145 (inactive) in [12]. Also, the z-score in [13] was -0.47 (inactive); in assay [15], -0.0933 (inactive); in [16], -0.46 (inactive); in [17], 0.162 (inactive); in assay [18], 0.644 (inactive); in [19], 0.364. Moreover, the composite z-score was 0.24 (inactive) in [14] and -0.206 in [20].

Consider `C=C(CCCC)C(=O)CC[C@H](OC(=O)c1ccccc1-c1ccccc1C(=O)O)c1ccccc1OCCO`, for which the z-score is 0.305 in assay [1]; 1.1 in [2]; -0.669 in assay [3]; -3.38 in assay [4]; -3.85 in assay [5]; -0.309 in [6]. Besides, the z-score was 0.954 (inactive) in [7]; -0.873 in [8]; 0.311 in assay [9]; -0.22 (inactive) in [10]; -1.08 in assay [11]; -1.45 (inactive) in [12]. Further, the z-score was -0.976 (inactive) in [13]; 0.91 (inactive) in [15]; -0.0444 (inactive) in assay [16]; 0.506 (inactive) in assay [17]; 0.237 (inactive) in [18]; -1.03 in [19]. For the same molecule, the composite z-score is -0.824 (inactive) in assay [14] and 0.0416 in assay [20].

On to `CN(C)C(=O)[C@@]1(Cc2ccccc2N=[N+]=[N-])N=C(c2ccc(OCCCO)cc2)O[C@H]1c1ccccc1`, for which the z-score in assay [1] was -1.85; in assay [2], 0.574; in [3] it was -0.954; in [4], -2.99; in assay [5], -3.67; in assay [6] it was 0.517. Also, the z-score in assay [7] is 0.0738 (inactive); in assay [8], -1.25; in assay [9] it was -1.67; in [10] it was -2.2 (inactive); in assay [11], 0.329; in assay [12] it was -1.23 (inactive). For the same molecule, the z-score in assay [13] is -3.18 (inactive); in assay [15], 0.274 (inactive); in assay [16], 0.751 (inactive); in assay [17] it was -0.105 (inactive); in assay [18], -1.1 (inactive); in assay [19], -3.04. Also, the composite z-score was 0.346 (inactive) in assay [14] and 0.102 in assay [20].

For the molecule `[N-]=[N+]=NC[C@H](Cc1ccccc1)NC(=O)c1ccccc1`, the z-score in assay [1] is 0.431; in [2] it was 0.474; in [3], 0.611; in assay [4] it was 0.357; in assay [5], 0.661; in [6], 0.581. The z-score in assay [7] is 0.219 (inactive); in assay [8] it was -0.0299; in assay [9] it was 0.171; in assay [10], 1.19 (inactive); in assay [11], 0.198; in assay [12], -3.7 (inactive). In addition, the z-score in assay [13] is 1.46 (inactive); in assay [15], -0.382 (inactive); in [16], -0.401 (inactive); in assay [17], 0.487 (inactive); in assay [18] it was 0.352 (inactive); in assay [19], 0.839. Besides, the composite z-score is -0.178 (inactive) in [14] and -0.394 in [20].

As to `Cc1ccc(S[C@]2(C(=O)NC(C)C)CC(=O)N(C(C)C)[C@@H]2c2ccc(CO)cc2I)cc1`, the z-score in [1] is 0.931; in assay [2], -0.134; in assay [3], 0.0096; in [4], -2.39; in assay [5], -1.38; in [6] it was 1.09. The z-score was 0.389 (inactive) in assay [7]; -0.312 in [8]; -1.32 in [9]; -0.0361 (inactive) in [10]; 0.197 in [11]; -2.15 (inactive) in assay [12]. For the same molecule, the z-score in [13] is -0.463 (inactive); in assay [15], 0.444 (inactive); in assay [16] it was -0.471 (inactive); in assay [17], 0.882 (inactive); in assay [18], -0.0992 (inactive); in assay [19] it was -1.72. The figures for the composite z-score in [14] and in assay [20] were 0.0738 (inactive) and 0.158, respectively.

Regarding `CCCCCCCCCCC(O)C1C=CC2C(=O)N(c3ccccc3)C(=O)C2N1Nc1ccccc1F` (stereo not given), the z-score in assay [1] was 0.059; in assay [2] it was -0.849; in [3], -0.016; in [4], -0.598; in assay [5], -0.105; in assay [6] it was -0.777. In addition, the z-score was -0.45 (inactive) in [7]; -0.415 in assay [8]; -0.193 in assay [9]; 0.162 (inactive) in assay [10]; 0.0366 in assay [11]; 0.864 (inactive) in assay [12]. Besides, the z-score is -0.361 (inactive) in assay [13]; 0.819 (inactive) in assay [15]; 0.719 (inactive) in [16]; -0.717 (inactive) in [17]; 0.555 (inactive) in assay [18]; -0.335 in [19]. The composite z-score in [14] was 0.742 (inactive); in [20], 0.174.

On to `CC(=O)n1cc(C(O)C2C=CC3C(=O)N(c4ccccc4)C(=O)C3N2Nc2ccc(C(C)C)cc2)c2ccccc21` (stereo not given), for which the z-score was -0.545 in [1]; -0.745 in assay [2]; -1.08 in [3]; -0.829 in assay [4]; -1.33 in assay [5]; -0.975 in [6]. Moreover, the z-score in assay [7] is -1.16 (inactive); in assay [8], -0.886; in assay [9], 0.299; in assay [10], 0.169 (inactive); in assay [11], -1.41; in assay [12], -2.33 (inactive). Further, the z-score in assay [13] was -1.12 (inactive); in [15], 1.44 (inactive); in [16], 1.36 (inactive); in assay [17], -0.0648 (inactive); in assay [18], -0.0683 (inactive); in [19], -1.06. The figures for the composite z-score in [14] and in assay [20] were 0.708 (inactive) and 0.0072, respectively.

Turning to `C=CCN1C(=O)[C@@]2(O[C@@H](CCO)[C@H]([Si](C)(C)c3ccc(OC)cc3)[C@H]2C)c2cc(N3CCOC3=O)ccc21`, the z-score in assay [1] is -2.23; in assay [2], 1.33; in assay [3], -4.75; in assay [4] it was -2.77; in [5], -4.38; in assay [6], -2.9. The z-score in [7] is 1.25 (inactive); in [8] it was -1.08; in assay [9] it was -2.3; in [10] it was -3.36 (inactive); in [11] it was -5.76; in [12], 1.07 (inactive). The z-score in assay [13] was -8.77 (active); in assay [15] it was 0.519 (inactive); in assay [16], 4.47 (inactive); in assay [17] it was 0.891 (inactive); in [18], 0.231 (inactive); in [19] it was -6.2. In addition, the composite z-score in assay [14] was 1.58 (inactive); in [20], -0.0807.
